± gives the standard deviation.

This assay relates to MILI (PIWIL2) piRISC loaded with piRNA #1 (26 nt). The assay can be described thus: pre-steady-state target cleavage rate (min^-1); guide: piRNA #1 5'p-UGAGGUAGUAGGUUGUAUAGUAUCCA; MIWI and MILI are mouse PIWI proteins and EfPiwi is from a freshwater sponge; tags in brackets are library labels; higher = faster piRNA-guided slicing of the target. Particulars: auxiliary factor: 500 nM mouse GTSF1. In outline: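 Active affinity-purified piRISC (1 nM) loaded with one synthetic guide was mixed with a transcribed, DNA-blocked target RNA library (0.1 nM), with or without 500 nM GTSF1 partner protein, in HEPES–potassium acetate buffer at 33 °C for 0–8 or 0–960 min. Uncleaved targets were sequenced, normalised to depth and to weakly complementary targets, and pooled across three trials, with k3 capped at 0.0001 min^-1. The pre-steady-state cleavage rate was determined with a burst-and-steady-state fit.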
As to GGAGACCUAUGAUUACAACCUAUUACCUCA, the “pre-steady-state target cleavage rate” value was 0.00348 ± 0.0024. Then GGAGACCUAAGUAUACAACCUACUUCCUCA, with 0.0285 ± 0.0069; and GGAGACCUAUGAAUAACAACCUACUACCUCA, with 0.00368 ± 0.0026; and GGAGACCUUACUAUAAACCUACUACCUCA, with 0.00481 ± 0.0027. Then GGAGACCUAUGAAUACAUCCUACUAGCUCA, with 0.00797 ± 0.0028; and GGAGACCUAUGUAAACAACCUACUAGCUCA, with 0.00495 ± 0.0023. Then GGAGAGGAUACUAUACUACCUACUAGCUCA, with 0.0852 ± 0.013. Consider GGAGACCUAUGAUUACAAGGUACUACCUCA, for which the “pre-steady-state target cleavage rate” value amounted to 0.0041 ± 0.0031.

GGAGACCUAUCUUUACAUCCUACUACCUCA: the “pre-steady-state target cleavage rate” value was found to be 0.104 ± 0.013. For GGAGACCUAUGAUAUCAUCCUACAACCUCA, the “pre-steady-state target cleavage rate” value stood at 0.00348 ± 0.003. As for GGAGACCUAACUAUAAAACCUACUACCUCA, the figure is 0.0772 ± 0.013; as for GGAGACCUUACUAUACAACCUACUACCUGCA, 0.167 ± 0.019; as for GGAGACCUAUGAUAACAACCUACUAGCCUCA, 0.00672 ± 0.0023. As for “GGAGACCUAUGAAUACAACGAUGAUGGAGA [g12:g18:cont:t1A]”, the figure is less than 0.0001; as for GGAGACCUAUGAUUACAACCUACUACCAUCA, 0.00378 ± 0.0028. As for GGAGUGGAUACUAUACAAGGAACUACCUCA, the figure is 0.00353 ± 0.0018; as for GGAGACGAUACAAUAGAACCUACUACCUCA, 0.178 ± 0.014. Regarding “GGAGACCUAUGAUAUGUUCCUACUACCUCA [g2:g12:cont:t1A]”, the “pre-steady-state target cleavage rate” value was less than 0.0001.

In the case of GGAGACCAUACAAUACAACCUACUAGCUCA, the “pre-steady-state target cleavage rate” value was determined as 0.181 ± 0.029. Then GGAGACCAUACAUUACAACCUACUACCUCA, with 0.0869 ± 0.014; and GGAGACCUAUGUUUACUACCUACUACCUCA, with 0.00553 ± 0.0021. As for GGAGACCUAACUAUUCAACCUACUACCACA, the figure is 0.118 ± 0.022; as for GGAGACCUAUCUAUACAACCUACUACGUGA, 0.0608 ± 0.013; as for GGAGACCAUACUAUACAAGCAACUACCUCA, 0.00864 ± 0.003. As for GGAGACCUAUGUAUGACAACCUACUACCUCA, the figure is 0.0123 ± 0.0037. With GGAGUGCAUACUAUACAACCUACUUCCUCA, the “pre-steady-state target cleavage rate” value was determined as 0.00653 ± 0.0022.

With GGAGACGAUACUAAACAACCUACUACCACA, the “pre-steady-state target cleavage rate” value turned out to be 0.214 ± 0.019. As for GGAGACCUAUGAUAUGAAGCUACUUCCUCA, the figure is less than 0.0001. As for GGAGACCUAUCUAUAGAACCUACUACCUCA, the figure is 0.0821 ± 0.013; as for GGAGACCUAUGUAUACAACGUACUACCUCA, 0.00969 ± 0.0018; as for GGAGACCUAUGUAUACAACCAACUACCUCA, 0.0033 ± 0.002. Then GGAGACCUAUCUAUACAACCAACUACCACA, with 0.00574 ± 0.0023; and GGAGACCUAUCUAUACAACCAACUACCUCA, with 0.00522 ± 0.0024. As to GGAGACCUAUGUAAACAACCUACUACCACA, the “pre-steady-state target cleavage rate” value was 0.00967 ± 0.0036. Then GGAGACCUAUGUUUACAACCUACUACCUGA, with 0.00584 ± 0.0023.

For GGAGUGGAUACUAAUGAACCUACUACCUCA, the “pre-steady-state target cleavage rate” value turned out to be 0.0477 ± 0.0065. As to GGAGACCUAUGUAUACAACCUACUACGACA, the “pre-steady-state target cleavage rate” value came to 0.0279 ± 0.0061.

GGAGACCAUAGUAUUCAACCUACUACCUCA: the “pre-steady-state target cleavage rate” value is 0.11 ± 0.013. As for GGAGACCUAACAAUACAACCUACUUCCUCA, the figure is 0.0651 ± 0.019. As for GGAGACGAUACAAUACAACCUACUAGCUCA, the figure is 0.137 ± 0.023.
